# Data published in PMC8384837, “Expanding the binding specificity for RNA recognition by a PUF domain”.
# Assays:
# Assay in all cases: yeast three-hybrid, YBZ-1, SC-Leu-His + 0.5 mM 3-AT, 4 days
# Settings in all cases: tags: N-Gal4 AD-HA kept; label: inside an RPR1-promoter hybrid RNA with tandem MS2 sites; ssRNA
# PUM1 PUF domain R7-QPR = PUM1 PUF domain R7-QPR (Homo sapiens, UniProt Q14671 828-1176, S1079Q;N1080P;E1083R)
# Procedure, shortened: (§1)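 The interaction score is the log change in variant frequency from input to selection. Scores were computed in log2 with a pseudocount of 1 for absent variants, using Illumina sequencing of PCR-amplified repeat regions. The input came from four days on SC-Leu and the selection from four days on SC-Leu-His + 0.5 mM 3-AT. The cells were strain YBZ-1 (LexA–MS2 coat fusion, HIS3 reporter) co-expressing Pumilio-1 PUF domain libraries and matching RNA elements from a centromeric plasmid.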
# PUM1 PUF domain R4-NNG = PUM1 PUF domain R4-NNG (Homo sapiens, UniProt Q14671 828-1176, H972N;Q975G)
# Procedure, shortened: as §1
# PUM1 PUF domain R4-DYI = PUM1 PUF domain R4-DYI (Homo sapiens, UniProt Q14671 828-1176, N971D;H972Y;Q975I)
# Procedure, shortened: as §1
# PUM1 PUF domain R4-YHA = PUM1 PUF domain R4-YHA (Homo sapiens, UniProt Q14671 828-1176, N971Y;Q975A)
# Procedure, shortened: as §1
# PUM1 PUF domain R5-LYA = PUM1 PUF domain R5-LYA (Homo sapiens, UniProt Q14671 828-1176, C1007L;R1008Y;Q1011A)
# Procedure, shortened: as §1
# PUM1 PUF domain R3-LHH = PUM1 PUF domain R3-LHH (Homo sapiens, UniProt Q14671 828-1176, C935L;R936H;Q939H)
# Procedure, shortened: as §1
# PUM1 PUF domain R3-QRA = PUM1 PUF domain R3-QRA (Homo sapiens, UniProt Q14671 828-1176, C935Q;Q939A)
# Procedure, shortened: as §1
# PUM1 PUF domain R3-QRV = PUM1 PUF domain R3-QRV (Homo sapiens, UniProt Q14671 828-1176, C935Q;Q939V)
# Procedure, shortened: as §1
# PUM1 PUF domain R5-QRL = PUM1 PUF domain R5-QRL (Homo sapiens, UniProt Q14671 828-1176, C1007Q;Q1011L)
# Procedure, shortened: as §1
# PUM1 PUF domain R4-PFT = PUM1 PUF domain R4-PFT (Homo sapiens, UniProt Q14671 828-1176, N971P;H972F;Q975T)
# Procedure, shortened: as §1
# Sequence of PUM1 PUF domain R7-QPR (Q14671 828-1176 S1079Q/N1080P/E1083R): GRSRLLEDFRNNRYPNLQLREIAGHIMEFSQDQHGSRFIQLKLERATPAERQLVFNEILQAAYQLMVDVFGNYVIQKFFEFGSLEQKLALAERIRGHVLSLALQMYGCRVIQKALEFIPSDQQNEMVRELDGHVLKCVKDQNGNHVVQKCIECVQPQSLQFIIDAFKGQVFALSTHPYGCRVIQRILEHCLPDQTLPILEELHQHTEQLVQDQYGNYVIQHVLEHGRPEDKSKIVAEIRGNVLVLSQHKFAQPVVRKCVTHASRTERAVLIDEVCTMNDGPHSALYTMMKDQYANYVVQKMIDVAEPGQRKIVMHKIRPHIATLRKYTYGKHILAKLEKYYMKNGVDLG
# Sequence of PUM1 PUF domain R4-NNG (Q14671 828-1176 H972N/Q975G): as the sequence (Q14671 828-1176 S1079Q/N1080P/E1083R) above, with H145N, Q148G, Q252S, P253N, R256E counted along it
# Sequence of PUM1 PUF domain R3-QRA (Q14671 828-1176 C935Q/Q939A): as the sequence (Q14671 828-1176 S1079Q/N1080P/E1083R) above, with C108Q, Q112A, Q252S, P253N, R256E counted along it
# Sequence of PUM1 PUF domain R5-LYA (Q14671 828-1176 C1007L/R1008Y/Q1011A): as the sequence (Q14671 828-1176 S1079Q/N1080P/E1083R) above, with C180L, R181Y, Q184A, Q252S, P253N, R256E counted along it
# Sequence of PUM1 PUF domain R3-QRV (Q14671 828-1176 C935Q/Q939V): as the sequence (Q14671 828-1176 S1079Q/N1080P/E1083R) above, with C108Q, Q112V, Q252S, P253N, R256E counted along it
# Sequence of PUM1 PUF domain R5-QRL (Q14671 828-1176 C1007Q/Q1011L): as the sequence (Q14671 828-1176 S1079Q/N1080P/E1083R) above, with C180Q, Q184L, Q252S, P253N, R256E counted along it
# Sequence of PUM1 PUF domain R4-DYI (Q14671 828-1176 N971D/H972Y/Q975I): as the sequence (Q14671 828-1176 S1079Q/N1080P/E1083R) above, with N144D, H145Y, Q148I, Q252S, P253N, R256E counted along it
# Sequence of PUM1 PUF domain R4-YHA (Q14671 828-1176 N971Y/Q975A): as the sequence (Q14671 828-1176 S1079Q/N1080P/E1083R) above, with N144Y, Q148A, Q252S, P253N, R256E counted along it
# Sequence of PUM1 PUF domain R4-PFT (Q14671 828-1176 N971P/H972F/Q975T): as the sequence (Q14671 828-1176 S1079Q/N1080P/E1083R) above, with N144P, H145F, Q148T, Q252S, P253N, R256E counted along it
# Sequence of PUM1 PUF domain R3-LHH (Q14671 828-1176 C935L/R936H/Q939H): as the sequence (Q14671 828-1176 S1079Q/N1080P/E1083R) above, with C108L, R109H, Q112H, Q252S, P253N, R256E counted along it
sequence,measurement,setting,value
GGCUAGAACUAGUGGAUCCCCCGGCGCCCGGCGGCUCGAGCCCGGGUAAGUCUAAAUAGUCUGCAUGCCGCCGGGCGCCAUGCCUGCAGGUCGACUCUAGAAAACAUG,binding signal,PUM1 PUF domain R7-QPR,1.84 log2 enrichment (interaction score)
GGCUAGAACUAGUGGAUCCCCCGGCGCCCGGCGGCUCGAGCCCGGGUAAGUGUACAUAGUCUGCAUGCCGCCGGGCGCCAUGCCUGCAGGUCGACUCUAGAAAACAUG,binding signal,PUM1 PUF domain R4-NNG,1.82 log2 enrichment (interaction score)
GGCUAGAACUAGUGGAUCCCCCGGCGCCCGGCGGCUCGAGCCCGGGUAAGUGUAUAUAGUCUGCAUGCCGCCGGGCGCCAUGCCUGCAGGUCGACUCUAGAAAACAUG,binding signal,PUM1 PUF domain R4-DYI,6.31 log2 enrichment (interaction score)
same,binding signal,PUM1 PUF domain R4-NNG,4.95 log2 enrichment (interaction score)
same,binding signal,PUM1 PUF domain R4-YHA,3.12 log2 enrichment (interaction score)
GGCUAGAACUAGUGGAUCCCCCGGCGCCCGGCGGCUCGAGCCCGGGUAAGUGUUAAUAGUCUGCAUGCCGCCGGGCGCCAUGCCUGCAGGUCGACUCUAGAAAACAUG,binding signal,PUM1 PUF domain R5-LYA,3.15 log2 enrichment (interaction score)
GGCUAGAACUAGUGGAUCCCCCGGCGCCCGGCGGCUCGAGCCCGGGUAAGUGUAAGUAGUCUGCAUGCCGCCGGGCGCCAUGCCUGCAGGUCGACUCUAGAAAACAUG,binding signal,PUM1 PUF domain R3-LHH,5.47 log2 enrichment (interaction score)
same,binding signal,PUM1 PUF domain R3-QRA,3.67 log2 enrichment (interaction score)
same,binding signal,PUM1 PUF domain R3-QRV,3.59 log2 enrichment (interaction score)
GGCUAGAACUAGUGGAUCCCCCGGCGCCCGGCGGCUCGAGCCCGGGUAAGUGUGAAUAGUCUGCAUGCCGCCGGGCGCCAUGCCUGCAGGUCGACUCUAGAAAACAUG,binding signal,PUM1 PUF domain R5-QRL,3.22 log2 enrichment (interaction score)
GGCUAGAACUAGUGGAUCCCCCGGCGCCCGGCGGCUCGAGCCCGGGUAAGUGUAAAUAGUCUGCAUGCCGCCGGGCGCCAUGCCUGCAGGUCGACUCUAGAAAACAUG,binding signal,PUM1 PUF domain R4-PFT,5.31 log2 enrichment (interaction score)
same,binding signal,PUM1 PUF domain R5-LYA,3.54 log2 enrichment (interaction score)
same,binding signal,PUM1 PUF domain R5-QRL,3.37 log2 enrichment (interaction score)
GGCUAGAACUAGUGGAUCCCCCGGCGCCCGGCGGCUCGAGCCCGGGUAAGUUUAAAUAGUCUGCAUGCCGCCGGGCGCCAUGCCUGCAGGUCGACUCUAGAAAACAUG,binding signal,PUM1 PUF domain R7-QPR,5.06 log2 enrichment (interaction score)
GGCUAGAACUAGUGGAUCCCCCGGCGCCCGGCGGCUCGAGCCCGGGUAAGUGUAAUUAGUCUGCAUGCCGCCGGGCGCCAUGCCUGCAGGUCGACUCUAGAAAACAUG,binding signal,PUM1 PUF domain R3-QRA,2.85 log2 enrichment (interaction score)
same,binding signal,PUM1 PUF domain R3-QRV,2.73 log2 enrichment (interaction score)
